Reference: PubChem BioAssay (Tox21)
Inconclusive results are not listed. Entries that show only a call come without a potency. Active and inactive are the calls of the source.

What follows are compounds tested against Estrogen receptor beta (Homo sapiens) (UniProt Q92731) (assay: qHTS assay to identify small molecule agonists of the estrogen receptor beta (ER-beta) signaling pathway (AID 1259377; active = well fitted activation curve with a large enough effect in the signal ratio in the repeat runs, not every such curve was filed as active; the % refers to the signal ratio)). Conditions: ER-beta-UAS-bla HEK293T, beta-lactamase FRET ratio, 16 h; series mostly up to 92.4 µM.
Estrogen receptor beta (Homo sapiens), sequence (Q92731 whole entry, looked up, the tested form may be a part): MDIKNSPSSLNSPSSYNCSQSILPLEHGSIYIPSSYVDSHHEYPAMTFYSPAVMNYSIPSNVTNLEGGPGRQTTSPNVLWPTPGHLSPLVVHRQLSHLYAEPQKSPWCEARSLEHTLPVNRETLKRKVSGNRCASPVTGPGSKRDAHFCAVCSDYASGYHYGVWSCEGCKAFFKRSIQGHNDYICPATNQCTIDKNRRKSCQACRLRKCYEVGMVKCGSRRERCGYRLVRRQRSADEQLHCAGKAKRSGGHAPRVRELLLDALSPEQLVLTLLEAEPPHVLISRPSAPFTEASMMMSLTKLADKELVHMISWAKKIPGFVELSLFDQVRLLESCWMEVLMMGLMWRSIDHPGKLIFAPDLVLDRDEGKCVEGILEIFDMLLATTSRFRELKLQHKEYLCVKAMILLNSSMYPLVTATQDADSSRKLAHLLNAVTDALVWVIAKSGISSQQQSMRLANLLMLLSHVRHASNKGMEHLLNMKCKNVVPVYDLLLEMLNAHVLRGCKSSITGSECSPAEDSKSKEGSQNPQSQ
How it was run: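 Agonist mode cell assay in GripTite HEK293T cells expressing an ER-beta fusion that drives beta-lactamase from an Upstream Activator Sequence; 16 hr compound exposure at 37C, then 2 h LiveBLAzer B/G FRET substrate at room temperature, fluorescence read-out.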
For `CC(=O)Oc1ccccc1C(=O)O`, the outcome was “inactive”. `COc1ccccc1O` was tested, and the outcome was “inactive”. `COCCOCCOC` was tested, and the outcome was “inactive”. For `COCC(C)N` (stereo unspecified), the outcome was “inactive”. In the case of `CCCCCCCCCCCCCC(=O)OC(C)C`, the outcome is reported as “inactive”. In the case of `COc1cc(C=O)ccc1O`, the outcome is reported as “inactive”. With `COc1ccc(C(=O)c2ccccc2)c(O)c1` the outcome was “inactive”. In the case of `C1CNCCN1`, the outcome is reported as “inactive”. `COc1cc(O)c(C(=O)c2ccccc2)cc1S(=O)(=O)O` was tested, and the outcome was “inactive”. For `COc1ccc(O)cc1`, the outcome was “inactive”. For `CC(O)COc1ccccc1` (stereo unspecified), the outcome was “inactive”. In the case of `NC(N)=NC(N)=NCCc1ccccc1`, the outcome is reported as “inactive”. `CC1=NN(c2ccccc2)C(=O)C1` was tested, and the outcome was “inactive”. For `NC(=O)N1c2ccccc2C=Cc2ccccc21`, the outcome was “inactive”. In the case of `Cc1cccc(C)c1O`, the outcome is reported as “inactive”. `NC(=O)N/N=C/c1ccc([N+](=O)[O-])o1` was tested, and the outcome was “inactive”. With `C[C@]12CC[C@@H]3c4ccc(O)cc4C[C@@H](CCCCCCCCCS(=O)CCCC(F)(F)C(F)(F)F)[C@H]3[C@@H]1CC[C@@H]2O` (stereo partly specified) the outcome was “inactive”. `CC(=O)c1ccc(S(=O)(=O)NC(=O)NC2CCCCC2)cc1` was tested, and the outcome was “inactive”. With `Cc1ccc(O)c(-n2nc3ccccc3n2)c1` the outcome was “inactive”. `COC(=O)c1ccc(O)cc1` was tested, and the outcome was “inactive”. For `c1ccc2[nH]c(-c3cscn3)nc2c1`, the outcome was “inactive”. For `OCCCc1ccccc1`, the outcome was “inactive”. In the case of `COc1cc2c(c(OC)c1OC)-c1ccc(OC)c(=O)cc1[C@@H](NC(C)=O)CC2`, the outcome is reported as “inactive”.

Each compound was assayed against Estrogen receptor beta (Homo sapiens) (UniProt Q92731) (assay: qHTS assay to identify small molecule antagonists of the estrogen receptor beta (ER-beta) signaling pathway (AID 1259378; active = well fitted inhibition curve with a large enough effect in the signal ratio in the repeat runs, not every such curve was filed as active; the % refers to the signal ratio; note: potency is the fitted concentration of half-maximal effect)). Conditions: ER-beta-UAS-bla HEK293T, beta-lactamase FRET ratio, 16 h; series mostly up to 92.4 µM.
How it was run: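 Antagonist mode: compounds added to beta-lactamase reporter HEK293T ER-beta-UAS cells stimulated with E2 (1nM final), 16 hr at 37C. LiveBLAzer B/G FRET substrate, 2 hours room temperature, fluorescence read-out.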
With `CC(=O)Oc1ccccc1C(=O)O` the Potency was “inactive”. In the case of `COc1ccccc1O`, the Potency is reported as “inactive”. In the case of `COCCOCCOC`, the Potency is reported as “inactive”. In the case of `COCC(C)N` (stereo unspecified), the Potency is reported as “inactive”. For `CCCCCCCCCCCCCC(=O)OC(C)C`, the Potency was “inactive”. In the case of `COc1cc(C=O)ccc1O`, the Potency is reported as “inactive”. In the case of `COc1ccc(C(=O)c2ccccc2)c(O)c1`, the Potency is reported as “inactive”. `C1CNCCN1` was tested, and the Potency was “inactive”. With `COc1cc(O)c(C(=O)c2ccccc2)cc1S(=O)(=O)O` the Potency was “inactive”. In the case of `COc1ccc(O)cc1`, the Potency is reported as “inactive”. For `CC(O)COc1ccccc1` (stereo unspecified), the Potency was “inactive”. `NC(N)=NC(N)=NCCc1ccccc1` was tested, and the Potency was “inactive”. In the case of `CC1=NN(c2ccccc2)C(=O)C1`, the Potency is reported as “inactive”. `NC(=O)N1c2ccccc2C=Cc2ccccc21` was tested, and the Potency was “inactive”. `Cc1cccc(C)c1O` was tested, and the Potency was “inactive”. For `NC(=O)N/N=C/c1ccc([N+](=O)[O-])o1`, the Potency was “inactive”. For `CC(=O)c1ccc(S(=O)(=O)NC(=O)NC2CCCCC2)cc1`, the Potency was “inactive”. For `Cc1ccc(O)c(-n2nc3ccccc3n2)c1`, the Potency was “inactive”. For `COC(=O)c1ccc(O)cc1`, the Potency was “inactive”. With `c1ccc2[nH]c(-c3cscn3)nc2c1` the Potency was “inactive”. With `O=C1OC(c2ccc(O)cc2)(c2ccc(O)cc2)c2ccccc21` the Potency was 15.4 µM (active). In the case of `OCCCc1ccccc1`, the Potency is reported as “inactive”. With `COc1cc2c(c(OC)c1OC)-c1ccc(OC)c(=O)cc1[C@@H](NC(C)=O)CC2` the Potency was “inactive”.
